Results taken from article PMC6925144, “A prospective compound screening contest identified broader inhibitors for Sirtuin 1” (Scientific Reports, 2019).
Whole data set: some 3,200 compounds, median “TSA(without NAD+) / Primary screening (TSA) / delta Tm (K)” near -0.07, cut for the highest 2% near 0.37. Only a selection was taken, and the highest values are over-represented in it overall.

Target: NAD-dependent deacetylase Sirtuin 1 (human, UniProt Q96EB6)
Test: primary screen, delta tm
Set-up: single well (n = 1)
Conditions: 10 µM
Procedure, shortened: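 Thermal shift of Sirtuin 1 measured without NAD+, compound at 10 µM (n = 1); value is ΔTm, with hits defined as ΔTm > 0.45 K or < −1.5 K. Hits retested at 5, 10, 20 µM (n = 4) and counterscreened on bovine carbonic anhydrase and ABL1 SH2 domain.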

NAD-dependent deacetylase Sirtuin 1, sequence (Q96EB6 2-747 limits assumed): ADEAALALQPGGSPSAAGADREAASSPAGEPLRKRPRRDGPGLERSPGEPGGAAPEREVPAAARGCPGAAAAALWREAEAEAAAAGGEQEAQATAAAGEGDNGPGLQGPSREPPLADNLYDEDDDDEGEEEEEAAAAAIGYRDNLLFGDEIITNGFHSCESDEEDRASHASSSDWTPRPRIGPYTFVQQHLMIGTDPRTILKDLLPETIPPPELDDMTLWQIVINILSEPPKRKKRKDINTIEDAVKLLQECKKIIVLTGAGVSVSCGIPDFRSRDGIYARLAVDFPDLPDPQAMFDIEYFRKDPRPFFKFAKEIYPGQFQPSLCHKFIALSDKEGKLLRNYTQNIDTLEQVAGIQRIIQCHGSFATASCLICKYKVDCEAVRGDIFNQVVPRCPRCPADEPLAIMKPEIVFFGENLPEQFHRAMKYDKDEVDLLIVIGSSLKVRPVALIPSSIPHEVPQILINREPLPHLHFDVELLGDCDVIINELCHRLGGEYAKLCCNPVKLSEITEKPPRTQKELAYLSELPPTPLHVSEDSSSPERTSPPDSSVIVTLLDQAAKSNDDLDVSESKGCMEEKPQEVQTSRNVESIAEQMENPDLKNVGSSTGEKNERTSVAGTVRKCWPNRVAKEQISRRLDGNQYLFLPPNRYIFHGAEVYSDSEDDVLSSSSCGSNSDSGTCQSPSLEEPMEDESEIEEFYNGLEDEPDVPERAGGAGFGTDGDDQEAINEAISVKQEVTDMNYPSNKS

Compound | TSA(without NAD+) / Primary screening (TSA) / delta Tm (K)
O=C(CSc1nnnn1-c1ccc(O)cc1)N1N=C(c2ccc3ccccc3c2)CC1c1ccccc1 (stereo not shown) | 0.49
Cc1nc2cc(NC(=O)C3Cc4ccccc4O3)ccc2o1 (stereo not shown) | 0.03
O=C1/C(=C\c2cc(Br)cc(Br)c2O)CC/C1=C\c1cc(Br)cc(Br)c1O | 0.55
Cc1ccc(Nc2nnc(SCC(=O)NC(=O)NCc3ccco3)s2)cc1 | 0.07
O=C(Cn1[nH]c(=O)c2ccccc2c1=O)NC1CCCc2ccccc21 (stereo not shown) | 0.19
CN(c1ccccc1)S(=O)(=O)c1cccc(C(=O)Nc2ccccc2)c1 | 0.12
O=C(NCc1cccc(NC(=O)C2CC2)c1)c1ccc(C(=O)c2ccccc2)cc1 | -0.11
CN(c1ccccc1)S(=O)(=O)c1cccc(C(=O)Nc2sccc2C(N)=O)c1 | 0.38
Cc1cc(CSc2nc3ccccc3[nH]2)no1 | 0.07
CCCCc1ccc(NC(=O)c2cccc(S(=O)(=O)N(C)c3cccc(Cl)c3)c2)cc1 | 0.58
Cc1nc(-c2ccccn2)[nH]c(=O)c1CC(=O)NCc1cccc(Oc2ccccc2)c1 | 0.09
NC(=O)COC(=O)c1ccc(OCC(=O)Nc2cccc(C(F)(F)F)c2)cc1 | -0.02
COc1cc(C(C)=O)ccc1COc1ccc(C(=O)OC(C)C(=O)NC23CC4CC(CC(C4)C2)C3)cc1OC (stereo not shown) | 0.05
CN(C(=O)Cc1ccc(NC(=O)NCc2ccc(-n3cncn3)nc2)cc1)c1ccccc1 | 0.08
COc1ccc(N(C)S(=O)(=O)c2cccc(C(=O)Nc3cccc4ccccc34)c2)cc1 | -0.13
Cc1ccc(C23CC4CC(CC(C(=O)OCC(N)=O)(C4)C2)C3)cc1C | -0.22
CC1CCc2[nH]c3ccc(C(=O)Nc4cccc(S(=O)(=O)N(C)c5ccccc5)c4)cc3c2C1 (stereo not shown) | 0.42
Cc1ccc(N(C)S(=O)(=O)c2cccc(C(=O)Nc3sccc3C(N)=O)c2)cc1 | 0.17
CCOc1ccc(/C=C(/C#N)C(=O)c2c[nH]c3cc(F)ccc23)cc1 | 0.06
O=C(CC12CC3CC(CC(C3)C1)C2)NN/C=C1/C(=O)N(Cc2ccccc2)C(=O)c2ccccc21 | 0.32
Cc1cccc(-n2ccnc2SCC(=O)Nc2ccc(S(=O)(=O)Nc3nccs3)cc2)c1C | 0.08
CCCCOC(=O)c1ccc(NC(=O)COC(=O)CNC(=O)C23CC4CC(CC(C4)C2)C3)cc1 | 0.48

Compound | TSA(without NAD+) / Primary screening (TSA) / delta Tm (K)
Cc1ccc(C(=Nc2c(C)cc(C)cc2C)c2ccc(C)cc2)cc1 | -0.04
Cc1sc2ncnc(N3CCC(C(=O)Nc4sc5c(c4C(N)=O)CCCC5)CC3)c2c1C | 0.16
COc1ccc(N(C)S(=O)(=O)c2cccc(C(=O)Nc3cccc(Br)c3)c2)cc1 | 0.38
CC(NC(=O)CNC(=O)CNC(=O)c1cccs1)c1ccccn1 (stereo not shown) | -0.23
Cc1oc2cc(OC(C)C(=O)NCc3ccco3)ccc2c(=O)c1-c1c(F)cccc1Cl (stereo not shown) | -0.11
O=C1/C(=C/c2cccc(Br)c2)Oc2cc(O)ccc21 | 0.19
CCCOC(=O)c1ccc(NC(=O)c2cccc(S(=O)(=O)N(C)c3ccc(OC)cc3)c2)cc1 | 0.35
Cc1ccc(N(C)S(=O)(=O)c2cccc(C(=O)Nc3ccc(C(N)=O)cc3)c2)cc1 | 0.46
Cc1ccc(N(C)S(=O)(=O)c2cccc(C(=O)Nc3ccc4c(c3)C(=O)N(C)C4=O)c2)cc1 | 0.45
O=c1cc(CSc2nnc(-c3ccccc3)o2)c2cc3c(cc2o1)CCC3 | -0.18
O=C(NC1=NCCS1)c1cc(Cl)ccc1O | -0.05
Cc1ccc(Nc2nnc(SCC(=O)Nc3cc(C)c(C)cc3[N+](=O)[O-])s2)cc1 | -0.03
COc1ccc(N(C)S(=O)(=O)c2cccc(C(=O)Nc3ccc(Cl)cc3)c2)cc1 | 0.36
O=c1onc(-c2cnccn2)n1Cc1nc2cc([N+](=O)[O-])ccc2o1 | -0.12
Cc1ccc(N(C)S(=O)(=O)c2cccc(C(=O)Nc3ccc(Br)c(C)c3)c2)cc1 | 0.48
COC(=O)c1ccccc1NC(=O)Cc1c[nH]c2ccccc12 | -0.22
COc1cc(C=C(C(=O)NCC2CCCO2)C(=O)NCC2CCCO2)ccc1OCC(=O)Nc1ccc(C)cc1 (stereo not shown) | -0.08
O=C(Cn1[nH]c(=O)c2ccccc2c1=O)Nc1ccc(N2CCN(Cc3ccccc3)CC2)cc1 | 0.02
O=S1(=O)CCC(N2CCN(c3ncnc4c3oc3ccccc34)CC2)C1 (stereo not shown) | -0.11
CC(C)CC(=O)Nc1ccc(C(=O)COC(=O)CNC(=O)CC23CC4CC(CC(C4)C2)C3)cc1 | -0.04
CC(OC(=O)c1cccc(S(=O)(=O)NCc2ccccc2)c1)C(=O)NC12CC3CC(CC(C3)C1)C2 (stereo not shown) | -0.03
COc1ccc(C(=O)C2=C(O)C(=O)N(CCCN3CCOCC3)C2c2ccco2)cc1Cl (stereo not shown) | 0.02

Compound | TSA(without NAD+) / Primary screening (TSA) / delta Tm (K)
CCC(N)COC (stereo not shown) | -0.18
CCOc1ccc(C2C(C(=O)c3ccco3)=C(O)C(=O)N2CCCN2CCOCC2)cc1 (stereo not shown) | -0.13
Cc1ccc(-c2cc(C(=O)OC(C)C(=O)Nc3cccc([N+](=O)[O-])c3)[nH]n2)cc1 (stereo not shown) | 0.12
Cc1sc2nc(-c3cccnc3)nc(N3CCC(C(N)=O)CC3)c2c1C | 0.25
CN(Cc1nc2ccccc2s1)C(=O)CSc1nnc(CC2CCS(=O)(=O)C2)o1 (stereo not shown) | -0.13
c1ccc(-c2[nH]c3c(ccc4ccccc43)c2-c2ccccc2)cc1 | 0.52
COc1ccc(N(C)S(=O)(=O)c2cccc(C(=O)Nc3sc4c(c3C(N)=O)CCC(C)C4)c2)cc1 (stereo not shown) | 0.08
Cc1c(CCC#N)c(Cl)n2c(nc3ccccc32)c1C#N | -0.04
CC(C)OC(=O)CC(Nc1ccc2nnnn2n1)c1ccccc1 (stereo not shown) | -0.07
Cc1cc(N(C)C)n2nc(C(F)(F)F)c(-c3ccccc3)c2n1 | -0.18
COc1ccc(N(C)S(=O)(=O)c2cccc(C(=O)Nc3ncc(C(N)=O)s3)c2)cc1 | 0.06
Cc1ccc(NC(=O)c2cccc(S(=O)(=O)N(C)c3ccc(C)cc3)c2)cc1 | 0.45
CC(=C/c1ccccc1)/C=N/NC(=O)c1cc(-c2ccc(C)cc2)n[nH]1 | 1.06
CC(C#N)(NC(=O)CNc1cccnc1-c1ccccc1)C1CC1 (stereo not shown) | 0.08
CN(c1ccccc1)S(=O)(=O)c1cccc(NC(=O)c2ccc(C(N)=O)cc2)c1 | 0.02
O=C(c1cnc2ccccc2n1)N1CCCC1c1nc2ccccc2s1 (stereo not shown) | -0.04
CCC(NC(=O)c1ccc(C(N)=O)cc1)C(c1ccc(C)cc1)n1cncn1 (stereo not shown) | -0.21
O=C1/C(=C\c2ccc(Br)cc2)CC/C1=C/c1ccccc1OC(F)F | -0.08
NC(=O)Cc1ccc(NC(=O)c2cc(Br)ccc2Cl)cc1 | -0.11
CC(=O)Nc1ccc(NC(=O)c2cccc(C(N)=O)c2)cc1C | -0.07
NC(=O)c1ccc(C(=O)OCC(=O)Nc2ccccc2-c2ccccc2)cc1 | -0.18
Cc1sc2nc(-c3cccs3)nc(N3CCC(C(N)=O)CC3)c2c1C | 0.58

Compound | TSA(without NAD+) / Primary screening (TSA) / delta Tm (K)
COc1ccc(C(=O)C2=C(O)C(=O)N(CCCN3CCOCC3)C2c2ccccc2)cc1C (stereo not shown) | 0.06
O=C1NC(=S)NC(=O)C1=NNc1c(F)cccc1F | -0.08
c1ccc(CN2CCCCCC2)c(CNc2ccc3nnnn3n2)c1 | -0.11
CN(C)c1ccc(NC(=O)c2cccc(S(=O)(=O)N(C)c3cccc(Cl)c3)c2)cc1 | 0.27
CCOc1ccc(Oc2ccc(NC(=O)CNC(=O)CC34CC5CC(CC(C5)C3)C4)cc2)cc1 | 0.38
CN(C)c1ccnc(N2CCCC(N3CCNC3=O)C2)n1 (stereo not shown) | -0.18
COc1cccc(C2C(C(=O)c3ccc(Cl)cc3)=C(O)C(=O)N2CCCN2CCOCC2)c1 (stereo not shown) | -0.12
NC(=O)c1cc2c(ccc3ccccc32)o/c1=N\c1ccc(Br)cc1 | -0.32
O=C(NN/C=C1/C(=O)N(c2cccc(C(F)(F)F)c2)C(=O)c2ccccc21)c1cccc(S(=O)(=O)Nc2ccccc2Cl)c1 | 1.45
Cc1ccccc1N1C(=O)c2ccc(C(=O)OCC(N)=O)cc2C1=O | -0.08
CCSCCOC(=O)c1ccc2[nH]c(C(F)F)nc2c1 | -0.04
NC(=O)c1cc(NC(=O)CN2CC=C(c3ccc(O)cc3)CC2)cc(C(N)=O)c1 | 0.15
Cc1sc2nc(CSc3ccccc3)nc(N3CCCC(C(N)=O)C3)c2c1C (stereo not shown) | -0.12
NC(=O)C1CCN(c2nc(-c3cccs3)nc3sc4c(c23)CCCC4)CC1 | 2.58
COCCNc1nnc(SCc2cc(=O)oc3c(C)c(O)ccc23)s1 | -0.74
CC(O)CC(C)(C)CNC(=O)Nc1ccc(F)cc1 (stereo not shown) | -0.13
NC(=O)C1CCN(c2ncnc3c2c(-c2ccccc2)cn3-c2cccc(C(F)(F)F)c2)CC1 | -0.07
CC1(C)C(=O)Nc2ccccc2N1C(=O)CNc1cccc2c1CCCC2 | -0.24
CCc1c(C)c(C#N)c2nc3ccccc3n2c1Cl | -0.08
CCOc1cc(N2CCOCC2)c(OCC)cc1NC(=O)C1=COCCO1 | -0.15
CCCCCCCCNC(=O)/C(C#N)=C/c1c[nH]c2ccccc12 | 0.58
NCC(N)C1CCC1 (stereo not shown) | -0.31
